The sample as a whole holds a higher share of hits than the screen did.
Methyltransferases – Primary Screen for Target Class Profiling of Small Molecule Inhibitors of Methyltransferases. purified enzyme, MTase-Glo SAH luminescence; stronger effect = lower value. calls only at 40 µM. 25,000 tested, 3.9% active; call rule not given here
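Each enzyme was reacted with SAM and its substrate, with compounds tested once at 40 uM; SAH formed was read by MTase-Glo luminescence.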
Of the large screens only hits and unclear results are named; the others gave an inactive call.

C[C@H]1CCCC(=O)CCC/C=C/c2cc(O)cc(O)c2C(=O)O1	Methyltransferases active
CCCNC(=O)N1Cc2ccccc2-n2cccc2C1c1ccc(N(C)C)cc1 (centres undefined)	none
CN(C)c1cc2c(cc1Sc1nc3c(N)nccc3n1CCNCC(C)(C)C)OCO2	Methyltransferases active
COC(=O)c1cccc(NC(=O)N2Cc3ccccc3-n3cccc3C2c2cccs2)c1 (centres undefined)	none
COc1ccc(-c2cc([C@H]3CN4CC[C@H]3C[C@@H]4COC(=O)NC3CCCCC3)nc(C)n2)cc1	none
CCc1ccccc1NC(=O)N1Cc2ccccc2-n2cccc2C1C (centres undefined)	none
Cc1ccccc1C1c2cccn2-c2ccccc2CN1C(=O)NCc1ccc(F)cc1 (centres undefined)	none
COC1CC(=O)C23C(=O)NC(CC(C)C)C2C(C)=C(C)C(OO)C3/C=C(\C)CCC(O)C1O (centres undefined)	none
Cc1ccc(CNC(=O)N2Cc3ccccc3-n3cccc3C2c2ccccc2)cc1 (centres undefined)	none
COc1ccc(C2c3cccn3-c3ccccc3CN2C(=O)NCc2ccc(C)cc2)cc1 (centres undefined)	none
COc1ccccc1CN[C@H]1C2CCN(CC2)[C@H]1C(c1ccccc1)c1ccccc1	none
CSc1ccc(C2c3cccn3-c3ccccc3CN2C(=O)NC2CCCC2)cc1 (centres undefined)	none
Clc1ccc([C@]23CNC[C@H]2C3)cc1Cl	Methyltransferases active
CSc1nccc(N2CCC3(CCCN(CC4CC4)C3)C2)n1 (centres undefined)	none
CCc1ccc(C2c3cccn3-c3ccccc3CN2C(=O)Nc2ccc(F)c(Cl)c2)cc1 (centres undefined)	none
CCOCCCNC(=O)N1Cc2ccccc2-n2cccc2C1c1ccccc1Cl (centres undefined)	none
FC(F)(F)CN1C2CCC1CN(c1nnc(Cl)c3ccccc13)C2	none
Cc1o[nH]c(=O)c1CC(N)C(=O)O (centres undefined)	none
COc1ccc(OC)c(NC(=O)N2Cc3ccccc3-n3cccc3C2c2cc(F)cc(F)c2)c1 (centres undefined)	none
CCCCCOc1cc2c(cc1-c1cc(/C=C/C(=O)O)ccc1O)C(C)(C)CCC2(C)C	Methyltransferases active
COc1ccc(C2c3cccn3-c3ccccc3CN2C(=O)Nc2cc(F)ccc2F)cc1 (centres undefined)	none
COCCO[C@H]1COCCN(C2CCOCC2)C1	none
CCOC(=O)c1ccccc1NC(=O)N1Cc2ccccc2-n2cccc2C1c1cccc(Cl)c1 (centres undefined)	none
CCCN(CCC)C1CCc2ccc(O)cc2C1 (centres undefined)	Methyltransferases active
Cc1ccc(C)c(NC(=O)N2Cc3ccccc3-n3cccc3C2c2ccc(N(C)C)cc2)c1 (centres undefined)	none
O=C(Nc1ccc(F)cc1)N1Cc2ccccc2-n2cccc2C1c1cccc(Cl)c1 (centres undefined)	none
Cc1ccc(NC(=O)N2Cc3ccccc3-n3cccc3C2c2cccs2)cc1F (centres undefined)	none
CCOC(=O)Cc1ccc(NC(=O)N2Cc3ccccc3-n3cccc3C2c2ccccc2)cc1 (centres undefined)	none
CCOC(=O)c1cccc(NC(=O)N2Cc3ccccc3-n3cccc3C2c2cc(F)cc(F)c2)c1 (centres undefined)	none
CCc1ccc(C2c3cccn3-c3ccccc3CN2C(=O)Nc2ccc(C)c(F)c2)cc1 (centres undefined)	none
N[C@@H](Cn1oc(=O)[nH]c1=O)C(=O)O	none
CCCN(CCC)[C@@H]1CCc2ccc(O)cc2C1	none
NC(Cc1cc(O)c(O)cc1O)C(=O)O (centres undefined)	Methyltransferases active
CN1CC[C@@]2(C)c3cc(O)ccc3N(C)C12 (some centres undefined)	Methyltransferases active
CN(C)c1ccc(C2c3cccn3-c3ccccc3CN2C(=O)Nc2ccccc2F)cc1 (centres undefined)	none
CCOc1ccc(C2c3cccn3-c3ccccc3CN2C(=O)Nc2ccc(F)cc2)cc1 (centres undefined)	none
Cc1cccc(C2c3cccn3-c3ccccc3CN2C(=O)Nc2cc(Cl)ccc2C)c1 (centres undefined)	none
Cc1cccc(C2c3cccn3-c3ccccc3CN2C(=O)NCc2ccc(F)cc2)c1 (centres undefined)	none
Cc1c(Cl)cccc1NC(=O)N1Cc2ccccc2-n2cccc2C1c1ccccc1 (centres undefined)	none
COc1cccc([C@@H]2CCN(Cc3[nH]c4ccccc4c3C)C[C@H]2O)c1	none
COC(=O)CC1CC2(C(=O)c3c(O)cccc3C2(O)C(=O)OC)C(C)O1 (centres undefined)	none
COc1ccccc1NC(=O)N1Cc2ccccc2-n2cccc2C1C(C)C (centres undefined)	none
CCC(CC)c1cc([C@H]2CN3CC[C@H]2C[C@@H]3CNC(=O)C2CCC2)nc(-c2ccncc2)n1	none
CCOCCCNC(=O)N1Cc2ccccc2-n2cccc2C1c1ccc(C(C)C)cc1 (centres undefined)	none
Cc1ccccc1NC(=O)N1Cc2ccccc2-n2cccc2C1c1cccs1 (centres undefined)	none
